From PubChem
HCV inh – inhibitors of hepatitis C virus infection | 340,000 compounds, 3.4% hits | Huh7.5.1 HCVcc-Cre infection, luciferase reporter, 44 h | Potency, µM (series often up to 41.8 µM), for the others: at the highest dose activity change, negative = inhibition, usual class: inhibitors; further: potency means the concentration at half of the fitted maximal effect; on the % scale 0 is the no-effect control and ±100 the full control effect
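Infectious HCV cell culture screen: compound-treated cells (1,000/well, pre-plated 4 h) are infected with HCVcc-Cre at roughly 0.5 moi and grown 44 h. Infection is quantified by luciferase signal after 15 min substrate incubation at room temperature.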
Lassa entry inh – blocks Lassa virus binding to or entry into cells; 300,000 compounds, 1.2% hits; Potency, µM (top dose mostly 37.9 µM), inactives show at the top dose activity change, negative = inhibition, hits mostly inhibitors; Lassa virus pseudotype entry inhibition, cell reporter; AID 540256; calls by dose curve; tested in HEK293 cells; further: potency means the concentration at half of the fitted maximal effect; on the % scale 0 is the no-effect control and ±100 the full control effect; nearly all actives have a fitted effect of over 50% in size
HCMV antiviral – human cytomegalovirus inhibition; activity change, negative = inhibition, % at 57.5 µM; HFF cells, HCMV-luciferase reporter, 72 h; active compounds read low; 410,000 compounds, 4.5% hits; in the data active means activity change below about -60%; inconclusive means no clear call, values can overlap the other calls; inactive means above about -39%; further: on the % scale 0 is the no-effect control and ±100 the full control effect
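HFF cells seeded 16 h at 37C, treated with compounds, infected with luciferase-reporter HCMV at MOI 1 PFU/cell; luciferase read at 72 h post infection, normalized to buffer-only and Salinomycin controls.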
MARV entry inh – Marburg virus entry inhibition. AID 540276. Marburg virus pseudotyped entry inhibition, cell reporter. 300,000 compounds, 1.8% hits. Potency, µM (top dose mostly 37.8 µM), without a hit: at the highest dose activity change, negative = inhibition, usual class: inhibitors; calls by dose curve; tested in HEK293 cells; further: potency means the concentration at half of the fitted maximal effect; on the % scale 0 is the no-effect control and ±100 the full control effect
FMDV inh – foot and mouth disease virus antiviral activity | FMDV antiviral cell-based qHTS | Potency, µM (highest dose often 57.9 µM), inactives show at the top dose activity change, negative = inhibition, usual class: inhibitors | 410,000 compounds, 1.2% hits | AID 1159524; calls by dose curve; tested in HEK293T cells; further: read-out not given here; potency means the concentration at half of the fitted maximal effect; on the % scale 0 is the no-effect control and ±100 the full control effect; nearly all actives have a fitted effect of over 45% in size
HCV confirm – confirmation of hepatitis C virus inhibitors. 640 compounds, 78% hits. AID 720575. HCVcc-Cre infectious virus cell assay, luciferase, inhibition. shares compounds with HCV inh. Potency, µM (highest dose often 41.8 µM), for inactives: at the top dose activity, negative = inhibition, most hits filed as inhibitors; further: potency means the concentration at half of the fitted maximal effect; nearly all actives have a fitted effect of over 80% in size
HCV host tox – toxic to HCV host cells, flagging false HCV inhibitors; shares compounds with HCV inh; HCV host cell line cytotoxicity counterscreen; Potency, µM (series often up to 41.8 µM), for the others: at the highest dose activity change, negative = cytotoxicity, hits mostly inhibitors; 640 compounds, 22% hits;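 further: potency means the concentration at half of the fitted maximal effect; 44 h compound exposure; on the % scale 0 is the no-effect control and ±100 the full control effect; nearly all actives have a fitted effect of over 55% in size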
Starred values were filed as active, the others as inactive; ? = inconclusive; · = not tested or not shown; ! = not confirmed by another sample; [ ] = remark or other dose. A selection: hits, their analogues and other compounds. The true share with any hit is near 7.9%. Unless noted, the call rests on the fitted dose curve; in most records, active means well fitted curve in the direction sought with a large enough effect; inconclusive means small, poorly fitted or top-dose-only effect, or another doubt; inactive means no such curve, though single readings can be large; an effect the other way counts as inactive or inconclusive.

SMILES	HCV inh	Lassa entry inh	HCMV antiviral	MARV entry inh	FMDV inh	HCV confirm	HCV host tox
CC1=C(C(=O)Nc2cccnc2)C(c2ccc(F)cc2)n2nc(SCc3ccccc3F)nc2N1 (stereo not drawn)	·	9%[46.1 µM]	8	?	8%	·	·
COc1ccc([N+](=O)[O-])cc1NC(=O)C(C)Sc1nc(C)c(C)c(C)n1 (stereo not drawn)	5.6µM*	1%	-7	-5%	-10%	13µM*	34%
COc1cc(NC(=O)c2n[nH]c(=O)c3ccccc23)cc(OC)c1	5%	·	-36	·	-14%	·	·
CCOC(=O)N1CCN(C(=O)CSCC(=O)Nc2nc(-c3ccc4c(c3)OCO4)cs2)CC1	?	7%	·	?	?	16µM*	-24%
Cc1ccc(S(=O)(=O)N2CCC(=O)N(CCOCc3ccc(C(F)(F)F)cc3)CC2)cc1	?	?	?	16µM*	?	2.2µM*	?
O=C(Nc1ccc(Cl)cc1)N[C@@H]1c2c(ccc3ccccc23)OC[C@@H]1CO	?	-18%	?	?	5%	?	?
CSc1nc2nc(C)cc(-c3ccccc3)n2n1	7.9µM*	11%	-26	4%	-22%	?	15%
C=CCn1c(SCn2nnc3ccccc3c2=O)nc2scc(-c3cccs3)c2c1=O	-22%	22%	-3	-24%	·	·	·
CC(C)Cn1c(N)c(C(=O)COC(=O)c2cc(-c3ccccc3)nc3ccccc23)c(=O)n(C)c1=O	?	0%	-14	-14%	?	·	·
CCOc1ccc2nc(SCC(=O)NCc3ccc4c(c3)OCO4)[nH]c2c1	4µM*	-11%	143	9%	-19%	?	-17%
CN1CCN(c2ccc(CNS(=O)(=O)Cc3cccc(C(F)(F)F)c3)cc2)CC1	5.6µM*	·	?	·	?	5.6µM*	2.5µM*
CCc1cccc(NC(=O)C(CC(C)C)NS(=O)(=O)c2ccc3c(c2)oc(=O)n3C)c1 (stereo not drawn)	·	1%[46.1 µM]	-5	-9%[46.1 µM]	38%	·	·
CC(C)(C)OC(=O)N1CCC(c2c(C(=O)NCc3ccco3)cnn2-c2ccccc2)CC1	·	-22%[46.1 µM]	?	·	4%	·	·
COc1ccc2nc(NC(=O)c3nc(SC(C)C)ncc3Cl)sc2c1	·	17%[46.1 µM]	3	?	-17%	·	·
COc1ccc(-c2cn3nc(N4CCCC(C(=O)Nc5cccc(OC)c5)C4)sc3n2)cc1 (stereo not drawn)	·	-29%[46.1 µM]	-5	·	-26%	·	·
COc1ccc(CCNc2ncnc3[nH]ncc23)cc1OC	?	-26%	?	?	18µM*	8.9µM*	-21%
COc1cc(C)c(Br)cc1S(=O)(=O)NCc1cccs1	5%	-14%	?	-1%	59%	·	·
CCOC(=O)CSc1nc2c([nH]c3ccccc32)c(=O)n1-c1ccc(OCC)cc1	·	7%[46.1 µM]	17	·	0%	·	·
CC(=O)N(C)c1ccc(OCC(O)Cn2c3ccc(Cl)cc3c3cc(Cl)ccc32)cc1 (stereo not drawn)	0.89µM*	?	·	11µM*	?	4µM*	28µM*
CCOC(=O)C(Cc1ccccc1)(Nc1ccc(OC)cc1)C(O)c1ccc([N+](=O)[O-])cc1 (stereo not drawn)	·	·	-3	·	·	·	·
COc1ccc(CC2(CO)CCN(Cc3cnn(-c4ccccc4)c3)CC2)cc1	?	-5%	-33	?	?	·	·
NC(N)=NC(N)=NCCc1ccccc1	3.2µM*!	-13%	-82*	-37%	-23%	2.8µM*	?
COc1ccc(NC(=O)c2cccc(S(=O)(=O)N3CCN(c4ccccc4)CC3)c2)c(OC)c1	?	-24%	-28	?	-10%	22µM*	9%
Cc1cc(F)ccc1NC(=O)CN1C(=O)CCc2cc(S(=O)(=O)N3CCOCC3)ccc21	·	?	26	·	-13%	·	·
